Rows were chosen to be rich in hits. Some 9.4% of all compounds tested hit in one or more screens of this group.
ELG1 genotox: genotoxicity induction in ELG1-luciferase HEK293T cells; HEK293T ELG1-luciferase reporter, luminescence, 16 h; Potency, µM (titrated, usually from 46 µM), for inactives: top-dose activity change, positive = activation, actives largely listed as activators; 330,000 compounds, 1.3% hits; AID 504466; note: % of control where 0% means no effect; nearly all actives have a fitted effect of over 60% in size
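Genotoxic stress is detected as increased luminescence from luciferase-tagged ELG1 in HEK293T cells, measured with ONE-Glo after a 16 hr treatment at 37 °C.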
ELG1 repair inh: inhibitors of ELG1-dependent DNA repair in HEK293T cells; HEK293T ELG1-luciferase reporter, luminescence, 16 h; DNA damage induced by 5-fluorouridine; Potency, µM (doses to about 46.1 µM), inactives show top-dose activity change, negative = inhibition, most hits filed as inhibitors; 330,000 compounds, 2.3% hits; AID 504467; note: % is set by controls: 0 for no effect and ±100 for the full control effect; nearly all actives have a fitted effect of over 55% in size
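Reporter activity after DNA damage by 5-fluorouridine is monitored. Compound-treated cells incubate 16 hr at 37 °C, then ONE-Glo is added for 30 min before luminescence reading.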
FLuc modulator: firefly luciferase modulation, counter-screen for miR-21 project. P08659. purified FLuc, Km substrates, luminescence inhibition. Potency, µM (titrated, usually from 57.5 µM), inactives show top-dose activity change, negative = inhibition, actives largely listed as inhibitors. 360,000 compounds, 6.9% hits. AID 588342;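 note: plate controls were vehicle for no effect and reference inhibitor for full effect; nearly all actives have a fitted effect of over 55% in size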
Target sequence (P08659 whole entry, looked up): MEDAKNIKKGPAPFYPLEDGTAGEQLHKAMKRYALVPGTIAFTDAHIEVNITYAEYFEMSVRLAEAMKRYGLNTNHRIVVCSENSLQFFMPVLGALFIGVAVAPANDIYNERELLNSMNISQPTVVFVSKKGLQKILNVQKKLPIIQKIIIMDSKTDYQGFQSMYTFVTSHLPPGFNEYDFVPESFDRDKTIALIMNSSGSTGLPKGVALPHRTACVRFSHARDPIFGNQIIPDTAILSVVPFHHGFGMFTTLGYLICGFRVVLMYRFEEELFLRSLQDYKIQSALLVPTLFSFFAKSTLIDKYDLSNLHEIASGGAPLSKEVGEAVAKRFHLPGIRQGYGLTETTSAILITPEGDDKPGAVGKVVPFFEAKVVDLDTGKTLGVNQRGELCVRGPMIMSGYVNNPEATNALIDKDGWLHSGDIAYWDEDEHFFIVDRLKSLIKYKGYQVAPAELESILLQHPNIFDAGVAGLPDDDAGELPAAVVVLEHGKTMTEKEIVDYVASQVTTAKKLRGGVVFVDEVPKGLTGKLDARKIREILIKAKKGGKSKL
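Purified P. pyralis luciferase (10nM final) with 10uM D-luciferin and 10uM ATP (Km levels) in 50mM Tris acetate pH 7.5, 10mM Mg acetate, 0.01% Tween-20, 0.05% BSA; qHTS 6-point titration, ~60 µM downward; luminescence read.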
SMN2 splice enh: enhancers of SMN2 splice variant expression | HEK293 SMN2-luciferase splicing reporter, luminescence, 30-36 h | Potency, µM (titrated, usually from 46.1 µM), inactives show at the highest dose activity change, positive = activation, actives largely listed as activators | 210,000 compounds, 2.8% hits | AID 1458; note: % of control where 0% means no effect; nearly all actives have a fitted effect of over 55% in size
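HEK293 cells carry an SMN2 […]–luciferase reporter in which exon 7 inclusion puts luciferase in frame. Cells were plated 10-12 h before compound addition, then incubated 30-36 h at 37C. ONE-Glo luminescence was read; sodium butyrate at 4.5 mM final served as control.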
Rab9 prom act: Rab9 promoter activation. Huh7 Rab9 promoter-luciferase reporter, luminescence, 24 h. Potency, µM (top dose mostly 9.22 µM), for inactives: at the highest dose activation, negative = inhibition, most hits filed as activators. 320,000 compounds, 2.8% hits. AID 485297; note: % of control where 0% means no effect; nearly all actives have a fitted effect of over 60% in size
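Huh7 reporter line, Rab9 promoter upstream of luciferase. Compound exposure 24 h at 37 °C in reduced-serum medium with 10% FBS. Read-out: luminescence.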
NPC1 prom act: activators of NPC1 promoter; Huh7 NPC1 promoter luciferase reporter, 24 h; Potency, µM (highest dose often 9.22 µM), without a hit: at the highest dose activation, usual class: activators; 320,000 compounds, 2.4% hits; AID 485313; note: % of control where 0% means no effect; nearly all actives have a fitted effect of over 60% in size
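Stable NPC1-promoter luciferase Huh7 line; cpd (DMSO) 24 h, 37 °C, 5% CO2; Amplite luciferase reagent 10 min RT; luminescence readout. qHTS format.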
Starred values were filed as active, the others as inactive; ? = inconclusive; · = no result given; [ ] = remark or other dose. Calls come from the whole dose curve; as a rule, active = well fitted curve in the direction sought with a large enough effect; inconclusive = small, poorly fitted or top-dose-only effect, or another doubt; inactive = no such curve, though single readings can be large; an effect the other way counts as inactive or inconclusive. Potency is the fitted concentration of half-maximal effect.

SMILES	ELG1 genotox	ELG1 repair inh	FLuc modulator	SMN2 splice enh	Rab9 prom act	NPC1 prom act
Cc1ccc(NC(=O)COCC(=O)Nc2ccc(C)cc2)cc1	-6%	-7%	-7%	·	1%	0%
Cc1cccc(Cn2c(=O)c3c(nc4n3CCN4Cc3ccco3)n(C)c2=O)c1	-10%	21µM*	-5%	-9%	0%	-1%
CCCc1nn(C)c(C(=O)Nc2ccc(C)c(C)c2)c1Cl	?	?	11µM*	6.3µM*	3.2µM*	?
O=C(C1CCC(CNc2c(N3CCCCC3)c(=O)c2=O)CC1)N1CCc2ccccc2C1 (stereo unspecified)	-2%	?	2%	-23%	-12%	-1%
N#C/C(=C\c1ccccc1)c1ccccn1	?	?	19µM*	21%	?	?
Cc1cc(C)cc(-n2c(SCC(=O)NC3CCCCC3)nc3c([nH]c4ccccc43)c2=O)c1	·	·	0%	·	·	·
CCCc1cc(=O)[nH]c(Nc2ccc3c(c2)OCCO3)n1	14%	12%	?	-3%	1%	5%
CCOc1ccc(Nc2nc(Nc3ccc(OCC)cc3)nc(N3CCOCC3)n2)cc1	·	·	-5%	-3%	·	·
COc1cccc(Nc2nc(NCCO)c3ccccc3n2)c1	-30%	16µM*	?	-24%	-5%	10%
CCOC(=O)Cc1ccc(NC(=O)n2ncc3c(C)cccc32)cc1	·	·	5.4µM*	3%	·	·
CC(=O)Nc1cccc(-c2cn3cccnc3n2)c1	·	·	-2%	·	·	·
CC(=O)c1sc(C(=O)O)c(-c2ccco2)c1-c1ccco1	0%	17%	-5%	·	-4%	-2%
Cc1cccc(C(=O)Nc2cccc(C(=O)N/N=C/c3ccccn3)c2)c1	0%	-15%	19µM*	·	-5%	0%
O=C(O)c1ccc(/C=C2\SC(=S)N(NC(=O)c3ccccc3)C2=O)cc1	-3%	-2%	?	·	-6%[1.84 µM]	1%
O=C(NC(=S)Nc1ccccc1Cl)c1csnn1	2%	?	13µM*	7%	3%	5%
COc1cc(/C=N/Nc2nc3ccccc3s2)ccc1OC(=O)c1ccccc1F	6.5µM*	?	?	?	?	24%
Cc1c(Cl)cccc1NC(=O)CSc1nc2ncccc2o1	·	·	-8%	·	·	·
c1ccc(Cn2ccnc2-c2ccco2)cc1	?	?	21µM*	15%	10%	14%
CSc1ccc(CNc2ccc(C)c(C)c2)cc1	?	?	15µM*	8%	?	?
O=C(NCc1ccccn1)c1cc(-c2ccc(Cl)cc2)nc2ccccc12	-6%	?	5.4µM*	16%	-1%	3%
Cc1ccc(C)c(NC(=O)c2ccc(CN3CC(=O)N4CCCCC4C3=O)cc2)c1 (stereo unspecified)	·	·	-1%	·	·	·
CC(=O)Nc1cccc(Oc2ccc3c(c2)C(=O)NC3=O)c1	?	?	11µM*	·	21%	19%
COc1cc2c(cc1OC)C1(Nc3c-2c(C)nn3-c2ccccc2)C(=O)Nc2ccccc21 (stereo unspecified)	-3%	?	1%	11%	11%	0%

Assay outcomes deposited in PubChem BioAssay by National Center for Advancing Translational Sciences (NCATS).
